Results: PubChem BioAssay AID720690 (Broad Institute, 2013)
Entries with a potency or affinity are not part of this list. Active and inactive are the calls of the source.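 How the source made its calls: active means every repeat run showing a signal drop whose fitted half-maximal concentration is at most twice the top tested concentration; inconclusive means repeat runs disagree, or flat partial drop, or poor fit; inactive means the rest.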

Experiment: general mammalian cell viability loss – activator set, cherry-pick, cytotoxicity control for miR-122 modulator project, dose response (AID 720690);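 further: 0% = neutral control wells and -100% = MG132 cytotoxic control wells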
Details: HEK293T viability, CellTiter-Glo luminescence, 48 h; series mostly up to 26 µM; activity change, negative = cytotoxicity: at the top concentration
With COc1ccc(-c2cn3c(C)c(C(=O)Nc4cccc(NC(C)=O)c4)sc3n2)cc1 the “activity change, negative = cytotoxicity” value was 39.5% (inactive).
With CC(C)C(=O)Nc1ccc2c(c1)C(=O)N(C)[C@H]1CC[C@@H](CC(=O)NCCCN(C)C)O[C@H]1CO2 the “activity change, negative = cytotoxicity” value was 5.88% (inactive).
For CC(C)NC(=O)N1C[C@@H]2[C@H](c3ccccc31)[C@@H](CO)N2C(=O)c1cccnc1, the “activity change, negative = cytotoxicity” value was -8.5% [at 23.5 µM] (inactive).
In the case of C=CCNC(=S)NNC(=O)c1cccn(Cc2ccc(Cl)c(Cl)c2)c1=O, the “activity change, negative = cytotoxicity” value is reported as -12% (inactive).
For C/C=C/c1ccc([C@@H]2[C@@H](CO)N[C@@H]2CN(CC)C(=O)CN2CCOCC2)cc1, the “activity change, negative = cytotoxicity” value was 8.67% (inactive).
For CC(=O)N(C)C[C@H]1Oc2cc(C#Cc3ccc(F)cc3)ccc2S(=O)(=O)N([C@H](C)CO)C[C@H]1C, the “activity change, negative = cytotoxicity” value was -17.6% (inactive).
In the case of C[C@H](CO)N1C[C@H](C)[C@@H](CN(C)CC2CCCCC2)OCCCC[C@H](C)Oc2ccc(NC(=O)Nc3cccc4ccccc34)cc2C1=O, the “activity change, negative = cytotoxicity” value is reported as -16.2% (inactive).
For Cc1cccc(C)c1NC(=O)CSCC(=O)c1ccc(O)c(O)c1, the “activity change, negative = cytotoxicity” value was 7.16% (inactive).
In the case of CCN(C[C@H]1[C@H](c2ccccc2)[C@H](CO)N1C(=O)COC)S(C)(=O)=O, the “activity change, negative = cytotoxicity” value is reported as -10.6% [at 23.5 µM] (inactive).
For C/C=C/c1ccc([C@H]2[C@@H](CO)N[C@@H]2CN(CC)C(=O)CN2CCOCC2)cc1, the “activity change, negative = cytotoxicity” value was -5.97% (inactive).
For CNC(=O)C[C@H]1CC[C@@H]2[C@H](COc3ccc(NC(=O)Nc4ccccc4OC)cc3C(=O)N2C)O1, the “activity change, negative = cytotoxicity” value was -0.263% (inactive).
In the case of CC(=O)N(C)C[C@H]1[C@@H](c2ccc(-c3ccc(F)cc3)cc2)[C@@H](CO)N1C(C)=O, the “activity change, negative = cytotoxicity” value is reported as 10.1% (inactive).
For C/C=C/c1ccc2c(c1)O[C@H](CN(C)C(=O)Cc1cccnc1)[C@H](C)CN([C@H](C)CO)S2(=O)=O, the “activity change, negative = cytotoxicity” value was -6.67% (inactive).
For COCC(=O)N1[C@H](CO)[C@H]2c3ccccc3N(C(=O)C3CC3)C[C@H]21, the “activity change, negative = cytotoxicity” value was -4.49% (inactive).
In the case of CCCNC(=O)C[C@H]1CC[C@@H]2[C@H](COc3ccc(NS(=O)(=O)c4ccccc4C)cc3C(=O)N2C)O1, the “activity change, negative = cytotoxicity” value is reported as -4.31% [at 23.5 µM] (inactive).
For CC(C)Oc1ccc(CNCCC2(C(C)C)CCOC(C)(C)C2)cc1 (stereo not given), the “activity change, negative = cytotoxicity” value was 12% (inactive).
In the case of CCNC(=O)C[C@H]1CC[C@@H]2[C@H](COc3ccc(NC(=O)c4cccs4)cc3C(=O)N2C)O1, the “activity change, negative = cytotoxicity” value is reported as 3.03% (inactive).
With CN1C(=O)c2cc(NC(=O)C3CC3)ccc2OC[C@@H]2O[C@H](CC(=O)NC3CCC3)CC[C@H]21 the “activity change, negative = cytotoxicity” value was -3.55% [at 23.5 µM] (inactive).
In the case of N#Cc1ccc(C(=O)Nc2ccc(N3CCN(C(=O)c4ccco4)CC3)cc2)c(F)c1, the “activity change, negative = cytotoxicity” value is reported as 8.37% (inactive).
With CN1C(=O)c2cc(NC(=O)c3cccs3)ccc2OC[C@@H]2O[C@H](CC(=O)NCC(F)(F)F)CC[C@H]21 the “activity change, negative = cytotoxicity” value was -2.83% (inactive).
With CC(C)C(=O)Nc1ccc2c(c1)C(=O)N(C)[C@@H]1CC[C@@H](CC(=O)NCCc3ccccc3)O[C@H]1CO2 the “activity change, negative = cytotoxicity” value was 11.2% (inactive).
For Cc1ccccc1NC(=O)Nc1ccc2c(c1)C(=O)N(C)[C@H]1CC[C@@H](CC(=O)O)O[C@H]1CO2, the “activity change, negative = cytotoxicity” value was -5.08% [at 23.5 µM] (inactive).
For CNC(=O)C[C@@H]1CC[C@@H]2[C@@H](COc3ccc(NC(=O)Nc4ccccc4OC)cc3C(=O)N2C)O1, the “activity change, negative = cytotoxicity” value was 17.7% (inactive).
With C/C=C/c1ccc([C@H]2[C@@H](CO)N(C(=O)C3CC3)[C@H]2CNC(=O)NC(C)C)cc1 the “activity change, negative = cytotoxicity” value was 0.786% (inactive).
In the case of O=C(Nc1ncc(Cc2cccc(C(F)(F)F)c2)s1)c1ccc(-c2cccc([N+](=O)[O-])c2)o1, the “activity change, negative = cytotoxicity” value is reported as -18.3% (inactive).
With O=C(C1CCOCC1)N1C[C@H]2[C@@H](c3ccccc31)[C@@H](CO)N2Cc1ccccc1 the “activity change, negative = cytotoxicity” value was -2.48% (inactive).
For CC(C)(C)c1ccc(S(=O)(=O)NCCc2ccncc2)cc1, the “activity change, negative = cytotoxicity” value was -16.2% (inactive).
With C[C@@H]1CN([C@@H](C)CO)C(=O)c2cc(NC(=O)Nc3cccc4ccccc34)ccc2O[C@@H](C)CCCCO[C@H]1CN(C)CC1CCCCC1 the “activity change, negative = cytotoxicity” value was -14% [at 12 µM] (inactive).
In the case of CN1C(=O)c2cc(NC(=O)Nc3cccc(Cl)c3)ccc2OC[C@H]2O[C@@H](CC(=O)NCCc3ccncc3)CC[C@H]21, the “activity change, negative = cytotoxicity” value is reported as 2.37% [at 23.5 µM] (inactive).
In the case of C[C@H](CO)N1C[C@H](C)[C@H](CN(C)C(=O)NC2CCCCC2)Oc2ncc(-c3cccc(C(F)(F)F)c3)cc2C1=O, the “activity change, negative = cytotoxicity” value is reported as -2.88% [at 23.5 µM] (inactive).
For Cc1cc(NS(=O)(=O)c2ccc(NC(=O)C(CC(C)C)N3C(=O)c4ccccc4C3=O)cc2)nc(C)n1 (stereo not given), the “activity change, negative = cytotoxicity” value was 2.02% (inactive).
With COc1ccc(NS(=O)(=O)c2ccc(NC(=O)C(C)(C(F)(F)F)C(F)(F)F)cc2)nn1 the “activity change, negative = cytotoxicity” value was 5.66% (inactive).
In the case of C/C=C/c1ccc([C@@H]2[C@@H](CO)N(C(C)=O)[C@@H]2CN(CC)C(=O)CN(C)C)cc1, the “activity change, negative = cytotoxicity” value is reported as -3.94% (inactive).
In the case of Cc1ccc(C(=O)n2nc(-c3ccccc3)nc2NCc2ccco2)cc1, the “activity change, negative = cytotoxicity” value is reported as 12.1% (inactive).
For C/C=C/c1ccc2c(c1)O[C@H](CN(C)C(=O)Nc1cccc(F)c1)[C@H](C)CN([C@@H](C)CO)S2(=O)=O, the “activity change, negative = cytotoxicity” value was -11.1% (inactive).
